Assay results from PubChem BioAssay (EPA / NIEHS).
Activity calls are given as the source filed them. Rule for the calls: active = hit-call score of the fitted dose curve at least 0.9, where 1 is the maximum; inactive = score below 0.9.

Experiments:
[1] = target: Bile acid receptor (Homo sapiens) (UniProt Q96RI1); experiment: ATG_IR1_CIS: Attagene CIS-FACTORIAL HepG2 Assay for human Nuclear Receptor Subfamily 1 Group H Member 4 (NR1H4), IR1 submotif (AID 2282946); settings: IR1 reporter transcription, actives raise or lower the signal
Method in brief: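 Cells (human HepG2) carry transiently transfected cis-promoter reporter transcription units. Compounds are incubated 24 h, total RNA is reverse-transcribed and amplified, and labelled fragments are resolved by capillary electrophoresis. Curves use DMSO as baseline.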

[2] = ATG_GRE_CIS: Attagene CIS-FACTORIAL HepG2 Assay for human Glucocorticoid Response Elements (GRE) (AID 2282947); settings: HepG2 GRE cis-reporter, Attagene multiplex mRNA; actives raise or lower the signal
Method in brief: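 Transient MRTU transfection of human HepG2 liver cells; cis-regulated reporters report endogenous factors. 24 h dosing → RNA isolation → RT-PCR → 6-FAM primer extension → HpaI cut → CE fragment analysis. Bidirectional fit, DMSO negative control.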

[3] = ATG_ISRE_CIS: Attagene CIS-FACTORIAL HepG2 Assay for human Interferon Regulatory Factor 1 (IRF1) binding to an Interferon-Stimulated Response Element (ISRE) (AID 2282948); settings: HepG2 ISRE cis-reporter (Attagene), mRNA transcription readout; actives raise or lower the signal
Method in brief: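 HepG2 cells transiently transfected with multiplexed cis-promoter reporter units; after 24 h compound exposure, reporter mRNA quantified by RT-PCR, FAM labelling, HpaI digestion and capillary electrophoresis. Bidirectional fit versus DMSO baseline.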

[4] = ATG_M_06_CIS: Attagene CIS-FACTORIAL HepG2 Assay for M06 Transcription Factor (Internal Marker) (AID 2282950); settings: HepG2 Attagene CIS-FACTORIAL M06 internal marker reporter; actives raise or lower the signal
Method in brief: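 Serves as a background control readout. Transfected HepG2 exposed to compounds for 24 h, then reporter transcripts quantified by fluorescent RT-PCR and capillary electrophoresis. Both directions fitted against DMSO baseline.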

[5] = target: Hypoxia-inducible factor 1-alpha (Homo sapiens) (UniProt Q16665); experiment: ATG_HIF1a_CIS: Attagene CIS-FACTORIAL HepG2 Assay for human Hypoxia Inducible Factor 1 (HIF1A) (AID 2282951); settings: HepG2 Attagene cis-factorial HIF1a reporter transcription; actives raise or lower the signal
Method in brief: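 Activity is fitted in both directions relative to DMSO. Reporter transcripts are read by RT-PCR, fluorescent primer extension and capillary electrophoresis after 24 h chemical treatment. The cells are HepG2 carrying transiently transfected cis-element-driven reporter units responding to endogenous factors.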

[6] = target: Hepatocyte nuclear factor 6 (Homo sapiens) (UniProt Q9UBC0); experiment: ATG_HNF6_CIS: Attagene CIS-FACTORIAL HepG2 Assay for human Hepatocyte Nuclear Factor 6 (HNF6) (AID 2282952); settings: HepG2 Attagene cis-factorial HNF6 reporter transcription; actives raise or lower the signal
Method in brief: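 HepG2, transient MRTU transfection (cis promoters); 24 h chemical exposure; total RNA → oligo(dT) RT → PCR → 6-FAM labelling → HpaI cut → CE; bidirectional fit vs DMSO.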

[7] = target: Heat shock factor protein 1 (Homo sapiens) (UniProt Q00613); experiment: ATG_HSE_CIS: Attagene CIS-FACTORIAL HepG2 Assay for human Heat Shock Transcription Factor 1 (HSE) (AID 2282953); settings: HepG2 HSE cis-reporter, Attagene RNA transcription; actives raise or lower the signal
Method in brief: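 Endogenous transcription factor activity in transiently transfected HepG2, read as reporter mRNA by RT-PCR with fluorescent capillary electrophoresis after 24 h. Gain or loss of signal fitted versus DMSO baseline.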

[8] = ATG_MRE_CIS: Attagene CIS-FACTORIAL HepG2 Assay for human Metal Responsive Element (MRE) (AID 2282954); settings: HepG2 MRE cis-reporter transcription, Attagene multiplex; actives raise or lower the signal
Method in brief: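 Transient MRTU transfection of HepG2 (FuGene 6); 24 h dosing; total RNA → oligo(dT) RT, PCR, 6-FAM primer extension, HpaI cut, CE. Bidirectional fit vs DMSO.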

[9] = ATG_PBREM_CIS: Attagene CIS-FACTORIAL HepG2 Assay for human Phenobarbital-responsive Enhancer Module (PBREM) (AID 2282955); settings: HepG2 PBREM cis-reporter, Attagene multiplexed transcription; actives raise or lower the signal
Method in brief: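 Endogenous transcription factor activity was read from reporter transcripts in transiently transfected human HepG2 liver cells after 24 h dosing. RT-PCR products were fluorescently labelled, HpaI-cut and sized by capillary electrophoresis; activity fitted bidirectionally against DMSO baseline.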

[10] = ATG_M_32_CIS: Attagene CIS-FACTORIAL HepG2 Assay for M32 Transcription Factor (Internal Marker) (AID 2282949); settings: HepG2 Attagene cis-factorial M32 reporter, mRNA; actives raise or lower the signal;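 note: background control marker of the multiplexed CIS panel rather than a real target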
Method in brief: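 Fluorescent capillary electrophoresis peaks of HpaI-digested, FAM-labelled RT-PCR reporter products give the signal. Source: transiently transfected human liver HepG2 cells, 24 h after chemical dosing; bidirectional fitting against DMSO.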

Bile acid receptor (Homo sapiens), sequence (Q96RI1 whole entry, looked up, the tested form may be a part): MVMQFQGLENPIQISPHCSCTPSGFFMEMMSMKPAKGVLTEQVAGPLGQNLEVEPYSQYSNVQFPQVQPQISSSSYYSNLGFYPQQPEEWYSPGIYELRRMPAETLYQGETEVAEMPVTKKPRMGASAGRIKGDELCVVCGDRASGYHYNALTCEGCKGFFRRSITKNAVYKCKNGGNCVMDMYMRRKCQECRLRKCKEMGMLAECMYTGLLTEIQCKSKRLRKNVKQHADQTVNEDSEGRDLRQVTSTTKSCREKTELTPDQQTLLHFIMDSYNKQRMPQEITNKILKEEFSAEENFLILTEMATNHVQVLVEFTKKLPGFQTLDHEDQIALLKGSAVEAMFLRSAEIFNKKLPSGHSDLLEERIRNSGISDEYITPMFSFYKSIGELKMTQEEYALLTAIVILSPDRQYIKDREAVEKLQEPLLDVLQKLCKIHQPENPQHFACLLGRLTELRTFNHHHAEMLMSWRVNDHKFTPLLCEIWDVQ
Hypoxia-inducible factor 1-alpha (Homo sapiens), sequence (Q16665 whole entry, looked up): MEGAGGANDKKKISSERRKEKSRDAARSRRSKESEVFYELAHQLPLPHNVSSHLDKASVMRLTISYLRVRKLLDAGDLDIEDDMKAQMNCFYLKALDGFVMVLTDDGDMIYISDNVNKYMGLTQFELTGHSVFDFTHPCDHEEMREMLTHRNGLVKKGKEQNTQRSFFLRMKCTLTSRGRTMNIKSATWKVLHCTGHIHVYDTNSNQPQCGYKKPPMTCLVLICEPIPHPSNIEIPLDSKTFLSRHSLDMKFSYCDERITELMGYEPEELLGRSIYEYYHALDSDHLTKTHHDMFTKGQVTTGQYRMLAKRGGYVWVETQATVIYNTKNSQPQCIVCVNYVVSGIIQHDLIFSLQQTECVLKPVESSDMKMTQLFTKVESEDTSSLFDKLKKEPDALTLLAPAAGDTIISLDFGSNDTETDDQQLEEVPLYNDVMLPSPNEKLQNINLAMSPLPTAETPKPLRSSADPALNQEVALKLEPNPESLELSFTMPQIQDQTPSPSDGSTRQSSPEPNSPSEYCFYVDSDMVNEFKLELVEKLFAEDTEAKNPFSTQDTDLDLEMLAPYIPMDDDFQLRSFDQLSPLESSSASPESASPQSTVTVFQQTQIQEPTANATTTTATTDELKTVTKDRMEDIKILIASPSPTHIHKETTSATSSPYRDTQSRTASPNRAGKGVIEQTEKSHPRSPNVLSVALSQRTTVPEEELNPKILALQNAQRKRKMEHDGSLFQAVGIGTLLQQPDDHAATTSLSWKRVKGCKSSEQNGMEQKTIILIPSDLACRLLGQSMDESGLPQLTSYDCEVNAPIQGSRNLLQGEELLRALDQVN
Heat shock factor protein 1 (Homo sapiens), sequence (Q00613 whole entry, looked up): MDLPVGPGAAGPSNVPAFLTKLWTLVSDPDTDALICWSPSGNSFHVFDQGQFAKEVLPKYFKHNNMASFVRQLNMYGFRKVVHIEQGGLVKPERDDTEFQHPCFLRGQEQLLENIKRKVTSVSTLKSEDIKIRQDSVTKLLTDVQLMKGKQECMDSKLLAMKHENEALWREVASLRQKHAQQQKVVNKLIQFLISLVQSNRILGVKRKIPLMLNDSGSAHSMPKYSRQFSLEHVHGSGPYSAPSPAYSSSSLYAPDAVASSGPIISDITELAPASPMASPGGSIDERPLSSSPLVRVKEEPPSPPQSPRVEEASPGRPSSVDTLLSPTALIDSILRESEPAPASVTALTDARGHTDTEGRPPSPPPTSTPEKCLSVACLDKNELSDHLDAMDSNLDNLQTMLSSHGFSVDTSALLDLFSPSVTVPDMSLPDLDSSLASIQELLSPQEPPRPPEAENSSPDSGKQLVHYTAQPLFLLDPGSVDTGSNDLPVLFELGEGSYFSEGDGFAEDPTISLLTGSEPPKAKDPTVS
Hepatocyte nuclear factor 6 (Homo sapiens), sequence (Q9UBC0 whole entry, looked up): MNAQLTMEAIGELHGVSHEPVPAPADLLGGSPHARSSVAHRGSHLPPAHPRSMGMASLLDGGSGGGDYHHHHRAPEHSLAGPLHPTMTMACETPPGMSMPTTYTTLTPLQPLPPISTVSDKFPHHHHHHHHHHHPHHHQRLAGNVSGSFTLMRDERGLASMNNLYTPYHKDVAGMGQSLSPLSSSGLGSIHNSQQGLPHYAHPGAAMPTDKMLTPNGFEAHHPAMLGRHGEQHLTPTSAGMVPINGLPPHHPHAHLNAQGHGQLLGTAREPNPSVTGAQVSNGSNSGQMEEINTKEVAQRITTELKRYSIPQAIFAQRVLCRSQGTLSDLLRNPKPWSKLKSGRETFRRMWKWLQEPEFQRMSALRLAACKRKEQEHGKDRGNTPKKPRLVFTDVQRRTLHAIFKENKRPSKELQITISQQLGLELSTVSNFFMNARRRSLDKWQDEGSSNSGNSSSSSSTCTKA

SMILES	AC50 [1]	outcome [2]	outcome [3]	outcome [4]	outcome [5]	outcome [6]	outcome [7]	AC50 [8]	outcome [9]	AC50 [2]	AC50 [3]	outcome [10]	outcome [8]	outcome [1]	AC50 [7]
CCCCCCCCSCCO	151 µM (active)	inactive	inactive	inactive	inactive	inactive	inactive	153 µM (active)	inactive	–	–	–	–	–	–
CCCC1O[C@@H]2C[C@H]3[C@@H]4CCC5=CC(=O)C=C[C@]5(C)[C@H]4[C@@H](O)C[C@]3(C)[C@]2(C(=O)CO)O1 (some centres undefined)	100 µM (active)	–	–	–	–	inactive	inactive	–	inactive	0.0815 µM (active)	137 µM (active)	inactive	inactive	–	–
COc1cc(Cl)c(OC)cc1N	–	inactive	–	inactive	inactive	inactive	inactive	–	–	–	–	inactive	inactive	inactive	–
C[C@H]1O[C@@H](O[C@H]2[C@@H](O)C[C@H](O[C@H]3[C@@H](O)C[C@H](O[C@H]4CC[C@@]5(C)[C@H](CC[C@@H]6[C@@H]5C[C@@H](O)[C@]5(C)[C@@H](C7=CC(=O)OC7)CC[C@]65O)C4)O[C@@H]3C)O[C@@H]2C)C[C@H](O)[C@@H]1O	0.253 µM (active)	–	–	inactive	–	inactive	–	0.182 µM (active)	–	3.3 µM (active)	0.179 µM (active)	inactive	–	–	0.194 µM (active)
Cc1c(OCC(F)(F)F)ccnc1CS(=O)c1nc2ccccc2[nH]1 (centres undefined)	–	inactive	inactive	inactive	–	inactive	–	73.1 µM (active)	inactive	–	–	inactive	–	inactive	–
CCC1CCCCC1	–	inactive	inactive	–	inactive	inactive	inactive	–	inactive	–	–	inactive	inactive	inactive	–
COC(=O)Nc1ccc(Cl)c(Cl)c1	–	–	–	inactive	inactive	inactive	inactive	49.7 µM (active)	inactive	25.7 µM (active)	30.7 µM (active)	–	–	inactive	–
C[C@H](CCC(=O)NCC(=O)O)[C@H]1CC[C@H]2[C@@H]3[C@H](O)C[C@@H]4C[C@H](O)CC[C@]4(C)[C@H]3C[C@H](O)[C@]12C	–	inactive	inactive	inactive	–	inactive	inactive	–	–	–	–	–	inactive	inactive	–
CSCCC=O	–	inactive	inactive	inactive	inactive	inactive	–	–	–	–	–	inactive	inactive	inactive	–
COc1ccc(CCC(C)=O)cc1	–	–	inactive	inactive	inactive	inactive	inactive	–	–	–	–	inactive	inactive	inactive	–
CC1(C)O[C@@H]2C[C@H]3[C@@H]4CCC5=CC(=O)C=C[C@]5(C)[C@@]4(F)[C@@H](O)C[C@]3(C)[C@]2(C(=O)CO)O1	–	–	–	inactive	inactive	inactive	–	–	–	0.419 µM (active)	–	inactive	inactive	inactive	–
C=C(C)C(=O)OCCOCCOCCOCCOC(=O)C(=C)C	–	–	inactive	inactive	inactive	inactive	inactive	–	inactive	–	–	inactive	inactive	inactive	–
O=CCc1ccccc1	–	inactive	–	–	inactive	inactive	inactive	–	inactive	–	–	inactive	inactive	inactive	–
CC1=C(Br)C(=O)C(Br)=C/C1=C(/c1ccccc1S(=O)(=O)O)c1cc(Br)c(O)c(Br)c1C	–	inactive	–	–	inactive	inactive	inactive	–	inactive	–	–	inactive	inactive	inactive	–
